Inconclusive results are not listed. Calls of active or inactive are those of the source. Calls come from the whole dose curve; as a rule, active = well fitted cell-killing curve with a large enough effect; inconclusive = small, poorly fitted or top-dose-only effect; inactive = flat fitted curve, though single readings scatter.
Test: PC3M Cytotoxicity Assay for Compounds that Inhibit the Perinuclear Compartment
Conditions: PC3M-GFP viability, ATPLite luminescence, 24 h
Description: The perinucleolar compartment (PNC) is a non-membrane-bound nuclear subdomain that is associated with but structurally distinct from the nucleolus. The PNC is a heritable trait, in which the number of PNCs per cell in daughter cells often mimics that of their mother cells. The PNC is heterogeneous in shape, is stable through interphase, disassembles during mitosis, and reassembles in early G1. The PNC is concentrated with newly synthesized RNA polymerase III (pol III) RNAs (MRP RNA, RNAse P H1 RNA, hY RNAs[hY1, 2, 5], Alu RNA, and SRP [7SL] RNA) and RNA binding proteins (nucleolin, PTB, CUG-BP, KSRP, Raver1, Raver2, and Rod). […] Extensive in vitro studies have shown that the PNC is unique to tumor cells and preferentially forms in tumor cells derived from solid tissues. Examination of cancer cell lines from various origins and malignant capacities has shown that PNC prevalence correlates with the malignancy of tumors and has the potential to be developed as a pan-cancer prognostic marker. […] Although the PNC is associated with a DNA locus and a handful of components have been identified, much remains to be investigated regarding the structure and function of the PNC and its mechanistic link to cancer. We have previously shown that PNC prevalence reduction is a valid strategy to identify compounds that can be used to study the structure and function of the PNC. It is necessary, however, to create a screening platform that is able to test a large number of compounds in an automated fashion. Here we report the development and robustness of an automated whole-cell phenotypic image-based screening assay that is capable of identifying such compounds. We conducted a followup assay to measure the effect of the lead candidates on cell health by measuring ATP levels (ATPLite). The highly metastatic PC3M-GFP reporter cell line was used in this study. NIH Chemical Genomics Center [NCGC] NIH Molecular Libraries Probe Centers Network [MLPCN] MLPCN Grant: MH082371-01A2 Assay Submitter (PI): Sui Huang, Northwestern University, Feinberg School of Medicine, Cell and Molecular Biology, Chicago, Illinois.
1. Cells at a density of 75-90% confluency in T175 flasks were harvested using 7 ml TrypLE Express cell dissociation reagent. After dissociation (5 minutes room temperature incubation) 10 ml of complete media was added to the TrypLE/cell suspension. The liquid was transferred to a 50 ml Conical tube and cells were pelleted at 1000 RPM for 5 min. Supernatant was removed and cells were resuspended to a final density of 150-200 cells/ul in complete media. 2. Cells were plated in 5 ul volume (2000 cells/well) into 1536 well White solid bottom plates and allowed to recover and adhere at 37 C in a humidified 5% CO2 incubator for 4 hours. 3. After 4 hour incubation, compound libraries (23 nl of […] in columns 5-48) were transferred to the plates in duplicate using a 1536 well pintool. Camptothecin positive control (59 uM final) was added to column 2 and 1:3 dilutions of camptothecin was added to column 3. DMSO negative controls were present in columns 1 and 4. 4. After a 24 hour incubation in the 37 C incubator, all wells were treated with 3 ul of ATPLite reagent using a multidrop combi dispenser (ThermoFisher). Bubbles that formed during dispensing were removed by spinning the plates for 1 minutre at 1500 RPM on a table top centrifuge. 5. Luminescencent signal was detected on a Viewlux CCD based imager (PerkinElmer) with a clear filter and a 30 second integration time. The PC3M cell line stably expressing the PTB-GFP was provided by Sui Huang of Northwestern University. The media and cell culture reagents were purchased from Invitrogen (Carlsbad, CA), ATPLite came from PerkinElmer.
In the case of N=c1c2c(-c3ccccc3)c(-c3ccccc3)n(Cc3ccco3)c2ncn1CCO, the Potency is reported as 19.9 µM (active).
With N=c1c2c(-c3ccccc3)c(-c3ccccc3)n(Cc3ccccc3)c2ncn1CCCn1ccnc1 the Potency was 19.9 µM (active).
With N=c1c2c(-c3ccccc3)c(-c3ccccc3)n(Cc3ccco3)c2ncn1CCCn1ccnc1 the Potency was 25 µM (active).
In the case of N=c1c2c(-c3ccccc3)c(-c3ccccc3)n(Cc3ccco3)c2ncn1Cc1ccco1, the Potency is reported as 19.9 µM (active).
With CC(C)Cn1cnc2c(c(-c3ccccc3)c(-c3ccccc3)n2Cc2ccco2)c1=N the Potency was 19.9 µM (active).
In the case of N=c1c2c(-c3ccccc3)c(-c3ccccc3)n(Cc3ccco3)c2ncn1Cc1ccccc1, the Potency is reported as 19.9 µM (active).
